Assay outcomes deposited in PubChem BioAssay by National Center for Advancing Translational Sciences (NCATS).
This is a sample that favours compounds with a hit; in the whole collection about 6.3% have one here.
Gal4-VP16 FLuc = counter-screen for ROR gamma inhibitors: Gal4-VP16 reporter; Drosophila S2 Gal4-VP16 UAS-luciferase, luminescence, 20 h; Potency, µM (doses to about 53.6 µM), for the others: top-dose activity, negative = inhibition, actives largely listed as inhibitors; hit rate 3.5% among 310,000; AID 2546;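 also: Gal4-VP16 expression switched on by copper sulfate through the metallothionein promoter; % is scaled to controls: 0 for no effect and ±100 for the full control effect; nearly all actives have a fitted effect of over 50% in size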
S2 tox = reduces viability in counter-screen for ATXN expression inhibitors; S2 cells (HEK-293 line with an ATXN2-luciferase reporter) viability, CellTiter-Fluor protease fluorescence, 24 h; Potency, µM (doses to about 56.7 µM), most hits filed as cytotoxic; hit rate 0.49% among 400,000; also: nearly all actives have a fitted effect of over 40% in size
TGFb inhibitor = TGF-b pathway inhibition; HepG2 CAGA-GFP TGF-b/SMAD3 reporter, GFP fluorescence, 18 h; TGF-beta stimulated, 500 pg/mL final; Potency, µM (doses to about 46.1 µM), without a hit: top-dose activity, negative = inhibition, usual class: inhibitors; hit rate 1.2% among 410,000; AID 588855; also: % is scaled to controls: 0 for no effect and ±100 for the full control effect; nearly all actives have a fitted effect of over 65% in size
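First, reporter cells (HEPG2 CAGA-GFP) rested 2 h at 37 degrees C. Next, compounds were pinned in and TGF-beta added to 500 pg/mL final. After 18 h, GFP was imaged per cell and summed per well.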
RORgamma inh = inhibitors of mouse ROR gamma transcriptional activity; Potency, µM (doses to about 53.6 µM), for the others: at the top dose activity change, negative = inhibition, actives largely listed as inhibitors; Drosophila S2 Gal4-RORgamma UAS-luciferase reporter, 20 h; hit rate 5.4% among 310,000; P51450; also: % is scaled to controls: 0 for no effect and ±100 for the full control effect; nearly all actives have a fitted effect of over 60% in size
Target sequence (P51450 whole entry, looked up, the tested form may be a part): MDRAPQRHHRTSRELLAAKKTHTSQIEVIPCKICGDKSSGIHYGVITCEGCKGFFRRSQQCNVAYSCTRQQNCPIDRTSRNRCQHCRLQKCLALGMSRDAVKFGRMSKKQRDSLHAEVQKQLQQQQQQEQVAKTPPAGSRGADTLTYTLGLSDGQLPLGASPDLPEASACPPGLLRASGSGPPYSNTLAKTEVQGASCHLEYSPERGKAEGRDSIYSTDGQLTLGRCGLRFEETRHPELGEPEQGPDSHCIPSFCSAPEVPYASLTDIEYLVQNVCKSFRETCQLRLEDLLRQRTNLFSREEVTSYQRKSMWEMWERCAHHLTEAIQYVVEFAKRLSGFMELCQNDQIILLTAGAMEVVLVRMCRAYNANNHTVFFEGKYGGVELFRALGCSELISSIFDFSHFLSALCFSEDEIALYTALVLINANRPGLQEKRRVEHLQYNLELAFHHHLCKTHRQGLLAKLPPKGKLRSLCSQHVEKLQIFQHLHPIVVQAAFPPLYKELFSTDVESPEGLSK
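Stable Schneider cell line, Gal4 DNA-binding domain fused to ROR gamma, UAS-luciferase. Cmpd 1 hr RT → CuSO4 700 uM final → 20 hr RT → luciferase reagent 10 min → luminescence.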
ATXN2 expr inh = reduces ATXN2 reporter expression in HEK-293 cells | HEK-293 ATXN2-luciferase reporter, luminescence, 24 h | Potency, µM (doses to about 57 µM), for inactives: at the highest dose activity change, negative = inhibition, hits mostly inhibitors | hit rate 0.72% among 360,000 | AID 1745845; also: % is scaled to controls: 0 for no effect and ±100 for the full control effect; nearly all actives have a fitted effect of over 55% in size
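ATXN2-luciferase reporter cells (luciferase flanked by upstream and downstream ATXN2 gene portions) were treated 24 h at 37 °C with compounds at up to 57 uM. SteadyGlo luminescence gave expression; GF-AFC fluorescence gave viability.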
HepG2 viability = counter-screen for TGF-b inhibitors: cytotoxicity in HepG2 cells; HepG2 CAGA-GFP viability, ATP luminescence, 18 h; Potency, µM (series often up to 46.1 µM), for inactives: at the top dose activity change, negative = cytotoxicity, most hits filed as cytotoxic; hit rate 0.76% among 410,000
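HepG2 CAGA-GFP cells (1000/well, DMEM with 1% FBS) received compound, then TGF-beta at 500 pg/mL final, and were incubated 18 hours at 37 degrees C. Viability was read by CellTiter-Glo luminescence. Media-only wells were set as complete cell-killing and DMSO as no toxicity.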
* = called active by the depositor; i = inactive; ? = inconclusive; . = not tested or not shown; [ ] = another dose, or the depositor's remark. Calls follow the shape of the dose curve; as a rule, active = well fitted curve in the direction sought with a large enough effect; inconclusive = small, poorly fitted or top-dose-only effect, or another doubt; inactive = no such curve, though single readings can be large; an effect the other way counts as inactive or inconclusive. Potency is read from the fitted curve at half-maximal effect.

SMILES	Gal4-VP16 FLuc	S2 tox	TGFb inhibitor	RORgamma inh	ATXN2 expr inh	HepG2 viability
O=C(NNc1nc2c(F)cccc2s1)c1ccccc1	?	i	13%	?	-12%	-2%
CCc1cccc2c(C(=O)CCl)c[nH]c12	14µM*	?	-2%	?	6%	-33%
O=c1oc2ccccc2c2c1C1O[C@](c3ccsc3)(Cc3ccccc31)O2	-5%[10 µM]	.	.	-1%[10 µM]	.	.
Cc1ccc(S/C(=N/S(=O)(=O)c2ccc(Cl)cc2)c2ccccc2)cc1	.	.	6%	.	.	-22%
O=C(COC(=O)c1ccc([N+](=O)[O-])o1)Nc1cccc(S(=O)(=O)N2CCOCC2)c1	7.1µM*	i	-4%	?	-12%	-12%
Oc1c(Cl)cc(Cl)cc1C=Nc1ccc2c(c1)OCCO2	-20%	i	-2%	14µM*	-5%	-13%
CC(C)Nc1nc(NCCOc2ccccc2Cl)c2sc(-c3ccccc3)cc2n1	.	?	?	.	?	14µM*
Cc1cccc(OCc2n[nH]c(=S)n2Cc2ccccc2)c1	?	i	-17%	2µM*	.	-15%
Cc1cccc(CCNC(=O)C2CCCN(c3ncnc4c3nc3n4CCCCC3)C2)c1 (stereo not drawn)	5%	i	-19%	21%	-18%	-22%
O=c1c2cc3c(cc2[nH]c(=S)n1C1CCN(Cc2ccccc2)CC1)OCO3	3.5µM*	i	4%	5µM*	-14%[11.3 µM]	-2%
COc1ccc(-c2ccc(NS(=O)(=O)c3cc(C)c(C)cc3C)cc2)nn1	.	?	-12%	.	?	-24%
CCCOc1cccc(C(=O)Nc2cc(-c3nc4ccccc4[nH]3)ccc2C)c1	.	20µM*	?	.	?	-29%
Cc1cccc(NC(=S)NCCc2ccccc2)c1C	5µM*	i	-13%	3.5µM*	3%	-41%
Cc1c(Cl)cccc1NC(=S)N(Cc1cccnc1)Cc1ccccc1Cl	?	i	5%	11µM*	-13%	-1%
COc1cccc(/C=N/NC(=O)Cn2nc(C)c([N+](=O)[O-])c2C)c1O	0.79µM*	?	-6%	0.35µM*	16µM*	-33%
O=C(Nc1ccc(Cl)cc1C(F)(F)F)C(Sc1nnc(-c2cccs2)o1)c1ccccc1 (stereo not drawn)	2%	i	?	-27%	23%	-36%
CCOC(=O)c1c(C)oc2c1c(C(c1cccnc1)N1CCCCC1)c(O)c1ccccc12 (stereo not drawn)	-13%	i	?	?	97%	-23%
c1ccc(OCCCCn2cnc3ccccc32)cc1	?	i	?	13µM*	-12%	-29%
C/C(=N\Nc1cccc2cccnc12)c1ccccn1	4µM*	?	?	0.63µM*	-34%	-57%
CC(=O)OC[C@@H]1O[C@@H](O/N=C2/C[C@@H](O)[C@@H](O)[C@@H]3[C@@H]4C(=O)N(C(C)(C)C)C(=O)[C@H]4CC[C@@H]23)[C@H](OC(C)=O)[C@H](OC(C)=O)[C@@H]1OC(C)=O	-4%[10 µM]	.	.	-2%[10 µM]	.	.
O=C(Nc1nnc(SCC(=O)N2CCCC2)s1)C1CC(=O)N(c2ccccc2)C1 (stereo not drawn)	-1%	i	-8%	-25%	-6%	-46%
COc1ccccc1Nc1ncnc2scc(-c3ccc(F)cc3)c12	.	i	?	.	-2%	-15%
COc1ccc(CN2CC[C@H]3C=CC[C@@H](C(=O)NCc4cccnc4)[C@H]3C2=O)cc1OC	.	.	0%	.	.	17%
CCCCNC(=S)NCc1ccc2[nH]c3c(c2c1)CCCC3	10µM*	i	?	5µM*	?	-46%
COc1ccccc1CNC(=O)c1ccc(N2CCCC2)c(NC(=O)NCc2ccccc2)c1	.	?	?	.	-10%	-21%
SMILES	Gal4-VP16 FLuc	S2 tox	TGFb inhibitor	RORgamma inh	ATXN2 expr inh	HepG2 viability
CC(C)Nc1nc(Oc2ccc(Cl)cc2Cl)cc(C(F)(F)F)n1	?	.	-14%	25µM*	.	-43%
CCOC(=O)/C(=N/Nc1ccc(OC)cc1)Sc1nnc(CCc2ccccc2)n1-c1ccccc1	?	i	1%	7.1µM*	-9%[11.3 µM]	15%
O=C(NCCCN1CCCCC1)c1ccc2c(c1)sc1nc(-c3ccc(F)cc3)cn12	.	i	?	.	?	-51%
COCCCN1C(=O)C(CC(=O)NCc2cccs2)CC(C(=O)N(C)C)=C1C (stereo not drawn)	.	i	-5%	.	4%	-23%
Cc1ccc(-c2cc(NC=O)c3ncc(-c4cnn(C)c4)n3c2)cc1	.	?	2%	.	?	-30%
Cc1ccc(-c2cc(C(=O)NCc3ccccc3)c3c(-c4ccc(C)cc4)[nH]nc3n2)cc1	.	i	?	.	11%	2%
O=C(NC(=S)NNC(=O)[C@H]1C[C@@H]1c1ccccc1)c1cccc(F)c1	?	i	-12%	11µM*	5%	-20%
O=C(Nc1cccc(C(F)(F)F)c1)c1ccc(F)c(S(=O)(=O)N2CCc3ccccc3C2)c1	.	.	11µM*	.	.	-33%
CC(=O)O[C@H]1C(=O)[C@@]2(C)[C@H]([C@H](OC(=O)c3ccccc3)[C@]3(O)C[C@H](OC(=O)[C@H](O)C(NC(=O)c4ccccc4)c4ccccc4)C(C)=C1C3(C)C)[C@]1(OC(C)=O)CO[C@@H]1C[C@@H]2O (stereo partly drawn)	?	?	?	?	-25%	-9%
N#CC1C(=O)NC(=O)C(C#N)C12CCCc1sccc12 (stereo not drawn)	.	i	1%	.	.	-1%
O=C(NC(=S)N1CCN(c2ccc(F)cc2)CC1)C12CC3CC(CC(C3)C1)C2	3.2µM*	i	-10%	1.3µM*	7%	18%
O=C(NC(=S)NC1CCN(Cc2ccccc2)CC1)c1ccc(F)cc1	11µM*	i	?	7.1µM*	-16%	-19%
c1ccc(-c2nc3c4ccccc4ccn3c2Cc2ccsc2)cc1	.	?	?	.	54%	-50%
NC(=S)NNC(=O)Nc1cccc(Cl)c1	-9%	i	1%	-11%	-21%	0%
Cc1cccc(NC(=O)c2ccccc2O)c1C	1.1µM*	i	-24%	?	47%	-29%
CN(CC(=O)Nc1ccccc1Cl)C(=O)COC(=O)c1ccc([N+](=O)[O-])cc1Cl	.	i	?	.	6%	1%
FC(F)(F)c1ccccc1NC(=S)NC1CCN(Cc2ccccc2)CC1	1%	?	-4%	-15%	1%[11.3 µM]	-6%
